# Source: ChEMBL document CHEMBL4513146, “CO-ADD screening of Karazin Kharkiv National University (Ukraine) compounds”
# Measured potencies and affinities stand elsewhere.
# Columns and labels:
# Klebsiella pneumoniae = conditions: Concentration 32 ug.mL-1;; ASSAY_TEST Inhibition of Bacterial Growth; detection method Absorption (OD600); MEDIA CAMHB; plate type 384well; NBS; CORNING #3640; time 18 hr
# Candida albicans = conditions: Concentration 32 ug.mL-1; ASSAY_TEST Inhibition of Fungal Growth; detection method Absorption (OD530)
# Cryptococcus neoformans = conditions: Concentration 32 ug.mL-1; ASSAY_TEST Inhibition of Fungal Growth; detection method Resazurin; Absorption (OD600-OD570); plate type 384well; NBS; CORNING #3640
SMILES,Inhibition (Klebsiella pneumoniae),Inhibition (Candida albicans),Inhibition (Cryptococcus neoformans)
Cc1cc(C)cc(Nc2nc(C)cc3nn(CC(=O)NC4CCCCC4)c(=O)n23)c1,13.04%,1.39%,-8.46%
O=c1c2sccc2n2c(=O)n(Cc3cccc(Cl)c3)nc2n1Cc1cccs1,3.75%,61.44%,-14.34%
COc1cccc(-n2ccn3c(SCC(=O)c4ccc(C)cc4C)nnc3c2=O)c1,16.45%,4.51%,-10.37%
Cc1ccc(Sc2nccn3c(=O)n(CC(=O)Nc4ccc(F)c(Cl)c4)nc23)c(C)c1,-6.57%,10.6%,-11.17%
Cc1ccc(Cn2nc3c(=O)n(-c4cccc(F)c4)ccn3c2=O)cc1,1.12%,5.68%,-10.74%
Cc1ccc(Cn2c(=O)c3ccc(C(=O)NC4CCCC4)cc3n3c(=O)n(CC#N)nc23)cc1,8.48%,2.86%,-4.65%
COc1cccc(CN(c2cccc(F)c2)S(=O)(=O)c2ccc3nnc(C)n3c2)c1,3.28%,3.11%,-1.07%
COc1ccc(C(=O)CSc2nnc3c(=O)n(-c4ccc(F)cc4)ccn23)cc1OC,11.15%,4.19%,-8.42%
O=c1c2nnc(SCc3ccc(Cl)cc3)n2ccn1-c1ccc(F)cc1,9.2%,1.38%,-5.79%
O=C(CSc1nnc2c(=O)n(-c3ccccc3)ccn12)N1CCN(c2ccc(F)cc2)CC1,13.33%,-0.45%,-26.48%
COc1cc(NC(=O)Cn2nc3ccc(SC(C)(C)C)nn3c2=O)cc(OC)c1OC,14.77%,0.63%,-18.78%
Cc1cc2nn(CC(=O)NCc3ccccc3)c(=O)n2c(-c2ccc(C(F)(F)F)cc2)n1,-2.81%,22.82%,-6.62%
O=C(CCc1nnc2c(N3CCCCC3)nc3ccccc3n12)NCc1ccc(F)cc1,6.52%,8.78%,-23.71%
Cc1nnc2c(SCC(=O)N3CCN(c4ccccc4F)CC3)nc3ccccc3n12,10.03%,8.32%,-3.27%
COc1cc(NC(=O)Cn2nc3c(Sc4cccc(F)c4)nccn3c2=O)cc(OC)c1,4.9%,1.46%,-6.36%
COc1cccc(Oc2nccn3c(=O)n(CC(=O)Nc4cc(C)c(Cl)cc4OC)nc23)c1,-0.9%,1.25%,-7.05%
CCC(C)NC(=O)Cn1nc2ccc(SCc3ccc(Cl)cc3)nn2c1=O (stereo not given),12.21%,3.51%,-20.85%
CCOC(=O)N1CCN(C(=O)CCc2nnc3c4cc(-c5ccc(F)cc5)nn4ccn23)CC1,12.38%,2.97%,-14.63%
O=S(=O)(c1ccc2nncn2c1)N(Cc1cc(F)cc(F)c1)c1ccc2c(c1)OCO2,11.56%,2.54%,-7.84%
CCc1ccc(Cn2c(=O)c3sccc3n3c(SCc4cccc(C(F)(F)F)c4)nnc23)cc1,8.34%,1.88%,-21.14%

SMILES,Inhibition (Klebsiella pneumoniae),Inhibition (Candida albicans),Inhibition (Cryptococcus neoformans)
O=S(=O)(c1ccc2nncn2c1)N(Cc1cc(F)cc(F)c1)c1ccccc1,-3.49%,-0.85%,-9.11%
Cc1ccc(-n2ccn3c(=O)n(Cc4cccc(Cl)c4)nc3c2=O)cc1C,2.85%,1.08%,-13.91%
O=C(Cn1nc2c3cc(-c4ccc(Cl)cc4)nn3ccn2c1=O)NCc1ccccc1,15.63%,3.19%,-21.92%
Cc1ccc(C)c(NC(=O)Cn2nc3ccc(-c4ccccc4)nn3c2=O)c1,5.6%,1.64%,-11.25%
COc1ccc(C(C)NC(=O)CCc2nnc3ccc(-c4ccc(C)c(C)c4)nn23)cc1OC (stereo not given),11.56%,3.04%,-6.29%
CC(C)n1c(=O)c2ccc(C(=O)NC3CCCC3)cc2n2c(=O)n(Cc3cccc(C(F)(F)F)c3)nc12,13.79%,1.19%,-23.89%
COc1ccc(N2CCN(C(=O)Cn3nc4ccc(-c5ccc(Cl)cc5)nn4c3=O)CC2)cc1,-0.61%,7.77%,-9.26%
COc1ccccc1Cn1c(=O)c2sccc2n2c(=O)n(Cc3ccccc3)nc12,5.78%,-0.06%,-28.67%
N#Cc1ccc(NC(=O)Cn2nc3c(Oc4ccccc4)nccn3c2=O)cc1,4.51%,0.35%,-7.22%
Cc1ccc(Oc2nccn3c(=O)n(CC(=O)N4CCN(c5ccc(F)cc5)CC4)nc23)cc1,19.83%,0.18%,-7.7%
O=C(Cn1nc2c(SC3CCCCC3)nccn2c1=O)N1CCN(c2ccc(F)cc2)CC1,10.98%,0.3%,-4.89%
Cc1ccc(C)c(Cn2nc3c(=O)n(-c4cccc(Cl)c4C)ccn3c2=O)c1,3.77%,2.62%,-13.68%
COC(=O)c1sccc1NC(=O)Cn1nc2c(Oc3ccccc3)nc3ccccc3n2c1=O,10.72%,1.3%,-16.14%
CSc1cccc(NC(=O)Cn2nc3ccc(SC(C)(C)C)nn3c2=O)c1,7.55%,2.25%,-15.09%
O=c1c2nn(Cc3ccc([N+](=O)[O-])cc3)c(=O)n2ccn1-c1ccccc1,13.17%,3.56%,-7.73%
CCN(C(=O)CSc1nnc2c3cc(-c4ccc(OC)cc4)nn3ccn12)c1ccccc1,4.95%,2.01%,-1.74%
O=S(=O)(c1ccc2nncn2c1)N(Cc1cc(F)cc(F)c1)c1cccc(F)c1,11.98%,2.7%,-8.32%
CC(C)CCn1c(=O)c2sccc2n2c(=O)n(CC(=O)N3CCC(Cc4ccccc4)CC3)nc12,-9.97%,0.93%,-41.06%
CCOc1ccc(C(=O)Cn2nc3n(Cc4ccccc4OC)c(=O)c4sccc4n3c2=O)cc1,8.36%,6.12%,-29.81%
Cc1cc2nn(CC(=O)Nc3ccc(C)c(F)c3)c(=O)n2c(Nc2ccc(C)c(F)c2)n1,13.96%,19.28%,-10.18%

SMILES,Inhibition (Klebsiella pneumoniae),Inhibition (Candida albicans),Inhibition (Cryptococcus neoformans)
COc1cccc(CN(c2ccc(Cl)cc2)S(=O)(=O)c2ccc3nncn3c2)c1,6.15%,2.49%,-6.94%
COc1cc(NC(=O)Cn2nc3ccc(SC(C)C)nn3c2=O)cc(OC)c1,4.22%,10.99%,-7.98%
CCc1nnc2c(=O)n(CC(=O)Nc3ccc4c(c3)OCCO4)c3ccccc3n12,1.64%,13.49%,-11.52%
CCOc1ccc(C(=O)CSc2nnc3c(=O)n(-c4ccc(F)cc4)ccn23)cc1,4.99%,1.29%,-6.51%
Cc1cc2nn(CC(=O)Nc3ccc(Cl)cc3)c(=O)n2c(Nc2ccc(F)c(C)c2)n1,19.07%,3.54%,-11.52%
CC(C)c1ccc(NC(=O)CSc2nnc3c(=O)n(-c4ccccc4)ccn23)cc1,7.22%,-0.59%,-12.85%
O=C(Cn1nc2c(SC3CCCCC3)nccn2c1=O)Nc1ccccc1Br,3.34%,3.41%,-1.71%
COc1ccc(-c2cc3c4nn(CC(=O)Nc5ccc(C)cc5C)c(=O)n4ccn3n2)cc1,11.47%,2.57%,-20.53%
O=c1c2nnc(SCc3cccc(C(F)(F)F)c3)n2ccn1-c1ccc(Br)cc1,4%,27.57%,-8.16%
O=C(Cn1nc2ccc(SCc3ccc(Cl)cc3)nn2c1=O)NCc1ccccc1,6.87%,25.95%,-17.55%
CC(C)c1nnc2c(=O)n(CC(=O)Nc3ccc(F)cc3F)c3ccccc3n12,15.02%,0.81%,-23.4%
COc1cc(OC)c(NC(=O)Cn2nc3c(Oc4cccc(C)c4C)nccn3c2=O)cc1Cl,8.97%,0.16%,-9.4%
N#CCn1nc2n(Cc3ccc(F)cc3)c(=O)c3ccccc3n2c1=O,3.36%,3.09%,-7.73%
CCc1nnc2c(=O)n(CC(=O)Nc3ccc(NC(C)=O)cc3)c3ccccc3n12,5.97%,5.77%,-14.46%
CC(C)c1ccc(NC(=O)Cn2nc3c(SCc4ccccc4)nccn3c2=O)cc1,2.82%,10.67%,-15.97%
O=C(CCc1nnc2ccc(-c3ccc(Cl)cc3)nn12)NCc1ccc(F)cc1Cl,20.9%,0.76%,-15.23%
Cc1cc(C)cc(N(Cc2cccc(F)c2)S(=O)(=O)c2cccn3c(C)nnc23)c1,2.61%,2.81%,-7.1%
CCC(Sc1nnc2c(=O)n(-c3ccccc3)ccn12)C(=O)Nc1ccc(OC)cc1OC (stereo not given),9.44%,2.91%,-10.74%
COc1ccc(C)cc1NC(=O)Cn1nc2c3cc(-c4ccc(C)c(C)c4)nn3ccn2c1=O,11.68%,0.52%,-9.82%
Cc1nnc2c(=O)n(CC(=O)Nc3ccc(Cl)cc3)c3ccccc3n12,4.43%,-0.59%,-11.19%
